Reference: PubChem BioAssay (Tox21)
Values joined by “and” are separate entries in the source; they are usually repeats but may differ in a detail not shown here. Equal entries are not always repeated. Results filed as inconclusive are left out. Active and inactive are the calls of the source. Unless noted, the call rests on the fitted dose curve; in most records, active means well fitted curve in the direction sought with a large enough effect in the repeat runs; inconclusive means weak or mixed curves; inactive means no such curve, though single readings can be large; an effect the other way counts as inactive or inconclusive.

Tests used:
[1] = qHTS assay to identify small molecule agonists of the hypoxia (HIF-1) signaling pathway - cell viability counter screen (AID 1224844; calls by dose curve; further: nearly all actives have a fitted effect of over 50% in size; further: potency means the concentration at half of the fitted maximal effect)
Procedure, shortened: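 HRE-bla ME-180 cells, 2,000/well in 0.5% dialyzed FBS medium, treated 17 h at 37C with compounds. Viability read in the same wells as the bla reporter, by CellTiter-Glo luminescence after 30 min at room temperature.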

[2] = qHTS assay to identify small molecule agonists of H2AX (AID 1224845; active means well fitted activation curve with a large enough effect in the signal ratio in the repeat runs, not every such curve was filed as active; the % refers to the signal ratio; further: potency means the concentration at half of the fitted maximal effect)
Procedure, shortened: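 Phospho-H2AX Ser139 measured by HTRF (ex 320 nm; em 665 and 620 nm) after 24 hr antibody incubation. Compounds, 15 concentrations, 0.76% DMSO, were applied to CHO-K1 cells for 3hr at 37C before lysis.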

[3] = qHTS assay to identify small molecule agonists of the hypoxia (HIF-1) signaling pathway (AID 1224846; active means well fitted activation curve with a large enough effect in the signal ratio in the repeat runs, not every such curve was filed as active; the % refers to the signal ratio; further: on the % scale 0 is the no-effect control and ±100 the full control effect)
Procedure, shortened: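 HRE-bla ME-180 beta-lactamase reporter cells in medium with 0.5% dialyzed FBS, pre-incubated 5 h then exposed to compounds 17 h at 37C, 5% CO2; reporter induction read with CCF4-AM FRET substrate.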

[4] = qHTS assay to identify small molecule agonists of H2AX - cell viability counter screen (AID 1224847; calls by dose curve; further: nearly all actives have a fitted effect of over 30% in size; further: potency means the concentration at half of the fitted maximal effect)
Procedure, shortened: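 Viability of CHO-K1 (wild type) cells after 3 hr compound exposure was measured by CellTiter-Glo luminescence.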

[5] = qHTS RealTime-Glo MT Cell Viability Assay in HepG2 cells - 24 hour (AID 1224867); further: nearly all actives have a fitted effect of over 50% in size; further: potency means the concentration at half of the fitted maximal effect
Procedure, shortened: (§1)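 HepG2 cells were seeded at 600 cells/well together with NanoLuc luciferase and a cell-permeant prosubstrate, preincubated 5 h at 37 C/5% CO2, then pin-dosed with compounds in DMSO. Nonlytic luminescence from viable cells was read at each time point.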

[6] = A CellTox Green Cytotoxicity Assay to monitor cytotoxicity in HEK293 cells - 0 hour (AID 1224869); further: on the % scale 0 is the no-effect control and ±100 the full control effect; nearly all actives have a fitted effect of over 50% in size
Procedure, shortened: (§2)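 HEK293 cells, 600/well, were preincubated 5 hours and then exposed to compounds at 37 C for up to 40 hours. A cell-impermeant cyanine dye staining dead-cell DNA was read by fluorescence at 0, 8, 16, 24, 32 and 40 h time points.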

[7] = qHTS RealTime-Glo MT Cell Viability Assay in HepG2 cells - 40 hour (AID 1224870); further: nearly all actives have a fitted effect of over 50% in size; further: potency means the concentration at half of the fitted maximal effect
Procedure, shortened: (§3)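 Real-time viability: cells seeded at 600 per well together with NanoLuc and cell-permeant prosubstrate, compounds added after 5 h incubation. Luminescence tracked at 0, 8, 16, 24, 32 and 40 h of exposure.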

[8] = A CellTox Green Cytotoxicity Assay to monitor cytotoxicity in HEK293 cells - 40 hour (AID 1224871); further: nearly all actives have a fitted effect of over 45% in size; further: potency means the concentration at half of the fitted maximal effect
Procedure, shortened: as §2

[9] = qHTS RealTime-Glo MT Cell Viability Assay in HEK293 cells - 16 hour (AID 1224872); further: nearly all actives have a fitted effect of over 50% in size; further: potency means the concentration at half of the fitted maximal effect
Procedure, shortened: (§4)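 HEK293 cells were seeded at 600 cells/well together with NanoLuc luciferase and cell-permeant prosubstrate, preincubated 5 h at 37 C/5% CO2, then given compound in DMSO by pintool. Luminescence from viable-cell prosubstrate reduction was read repeatedly over 40 h.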

[10] = qHTS RealTime-Glo MT Cell Viability Assay in HepG2 cells - 8 hour (AID 1224873); further: nearly all actives have a fitted effect of over 55% in size; further: potency means the concentration at half of the fitted maximal effect
Procedure, shortened: as §3

[11] = qHTS RealTime-Glo MT Cell Viability Assay in HEK293 cells - 40 hour (AID 1224874); settings: RealTime-Glo luminescence; max response: hits give low values; further: nearly all actives have a fitted effect of over 50% in size; further: potency means the concentration at half of the fitted maximal effect; on max response: on the % scale 0 is the no-effect control and ±100 the full control effect
Procedure, shortened: (§5)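 600 cells/well were plated with the nonlytic NanoLuc/prosubstrate reagent, pre-incubated 5 h, then given 23 nL of compound in DMSO. Incubation at 37 C for 40 h, with luminescence from viable-cell-reduced substrate read repeatedly from 0 h.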

[12] = A CellTox Green Cytotoxicity Assay to monitor cytotoxicity in HEK293 cells - 24 hour (AID 1224875); further: nearly all actives have a fitted effect of over 45% in size; further: potency means the concentration at half of the fitted maximal effect; on activity change: on the % scale 0 is the no-effect control and ±100 the full control effect
Procedure, shortened: as §2

[13] = qHTS RealTime-Glo MT Cell Viability Assay in HepG2 cells - 32 hour (AID 1224877); further: nearly all actives have a fitted effect of over 55% in size; further: potency means the concentration at half of the fitted maximal effect
Procedure, shortened: as §1

[14] = A CellTox Green Cytotoxicity Assay to monitor cytotoxicity in HepG2 cells - 24 hour (AID 1224878); further: nearly all actives have a fitted effect of over 45% in size; further: potency means the concentration at half of the fitted maximal effect; on Cytotoxicity: on the % scale 0 is the no-effect control and ±100 the full control effect
Procedure, shortened: (§6)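 HepG2 cells, 600/well, preincubated 5 h with CellTox Green dye, then exposed to Tox21 compounds in DMSO at 37 C for up to 40 h. Dead-cell DNA fluorescence read at the indicated time point.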

[15] = A CellTox Green Cytotoxicity Assay to monitor cytotoxicity in HepG2 cells - 40 hour (AID 1224879); further: nearly all actives have a fitted effect of over 40% in size; further: potency means the concentration at half of the fitted maximal effect
Procedure, shortened: as §6

[16] = qHTS RealTime-Glo MT Cell Viability Assay in HEK293 cells - 0 hour (AID 1224880); further: nearly all actives have a fitted effect of over 45% in size; further: potency means the concentration at half of the fitted maximal effect
Procedure, shortened: as §5

[17] = A CellTox Green Cytotoxicity Assay to monitor cytotoxicity in HepG2 cells - 16 hour (AID 1224876); further: nearly all actives have a fitted effect of over 45% in size; further: potency means the concentration at half of the fitted maximal effect
Procedure, shortened: as §6

[18] = qHTS assay to identify small molecule antagonists of the estrogen related receptor (ERR) signaling pathway from Tox21 library (AID 1224848)
Procedure, shortened: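 Reading was by luminescence 30 min after ONE-Glo addition. Before that, ERR cells at 2,000 per well had rested 6 h at 37 C/5% CO2 and then received pin-tooled compounds in DMSO for 18 h at 37 C.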

[19] = qHTS assay to identify small molecule agonists of the estrogen related receptor (ERR) signaling pathway from Tox21 library (AID 1224849; calls by dose curve; further: on the % scale 0 is the no-effect control and ±100 the full control effect; nearly all actives have a fitted effect of over 15% in size); settings: ERR reporter cell line, ONE-Glo luciferase, 18 h; at 92.4 µM (top of the series) unless noted
Procedure, shortened: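 ERR reporter cells (NTP line) pre-incubated 6 hours at 37 C, then exposed to compounds for 18 hours at 37 C. ONE-Glo luciferase luminescence was read after 30 minutes at room temperature.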

[20] = qHTS RealTime-Glo MT Cell Viability Assay in HEK293 cells - 32 hour (AID 1224868)
Procedure, shortened: as §4

CC1=NC(C)OC1C (stereo not drawn)
inactive: Potency [1] | Potency [2] | Potency [3] | Potency [4] | Potency [5] | Potency [6] | Potency [7] | Potency [8] | Potency [9] | Potency [10] | max response [11] 0.967% | Potency [12] | Potency [13] | Potency [14] | Potency [15] | Potency [16]

Cc1cccc(S(=O)(=O)O)c1C
inactive: Potency [1] | Potency [2] | Potency [3] | Potency [5] | Potency [6] | Potency [7] | Potency [8] | Potency [9] | Potency [10] | max response [11] -3.36% | Potency [12] | Potency [17] | Potency [13] | Potency [15] | Potency [16]

CCCC1O[C@@H]2C[C@H]3[C@@H]4CCC5=CC(=O)C=C[C@]5(C)[C@H]4[C@@H](O)C[C@]3(C)[C@]2(C(=O)CO)O1 (stereo partly drawn)
active: Potency [1] 49 µM and 54.9 µM | Potency [18] 27.3 µM and 34.4 µM | Potency [20] 24.6 µM and 43.6 µM | Potency [11] 24.6 µM and 43.6 µM | Potency [15] 49 µM | Potency [16] 30.9 µM
inactive: Potency [2] | Potency [4] | activity change, positive = activation [19] -61.9% and -49.1% | Potency [5] | Potency [6] | Potency [7] | Potency [8] | Potency [10] | Potency [12] | Potency [17] | Potency [14]

C[C@@H](NCCCc1cccc(C(F)(F)F)c1)c1cccc2ccccc12
active: Potency [1] 23.9 µM | Potency [2] 49.2 µM | Potency [4] 49.2 µM | Potency [18] 26.6 µM | Potency [5] 16.9 µM | Potency [20] 23.9 µM | Potency [7] 15.1 µM | Potency [8] 23.9 µM | Potency [9] 23.9 µM | Potency [10] 23.9 µM | Potency [11] 23.9 µM | Potency [12] 23.9 µM | Potency [17] 19 µM | Potency [13] 16.9 µM | Potency [14] 16.9 µM | Potency [15] 15.1 µM
inactive: activity change, positive = activation [19] -58.9% [at 42.5 µM] | Potency [6]

c1ccc(CSCc2ccccc2)cc1
inactive: Potency [1] | Potency [2] | Potency [3] | Potency [4] | Potency [5] | Potency [6] | Potency [7] | Potency [8] | Potency [9] | Potency [10] | max response [11] -5.29% | Potency [12] | Potency [17] | Potency [13] | Potency [14] | Potency [15] | Potency [16]
